Drawing on PubChem BioAssay, this text covers z-score and composite z-score for twelve compounds.

Calls of active or inactive are those of the source.

The nature of assay [1]: optical density shifts of acrAB sulA E. coli – strain DRC41, OD650, 48 h, E. coli filamentation inducer project, primary screen (AID 1152).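 Note: E. coli MC1000 strain DRC41 lacking acrAB efflux pump and sulA.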 The settings on record: higher = more signal, called active from +8 up or from −8 down.
Assay [2] is described as follows: probe aLefty1 binding on compound microarray – biochemical, small-molecule microarray, 635/667 nm fluorescence, primary screen (AID 1153).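 Note: score merges spot fluorescence with signal-to-noise ratio from the scanned slide images.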 The settings on record: higher = more signal.
Assay [3] can be described thus: plasmodial surface anion channel blockers, osmotic lysis – cell-based, P. falciparum Indochina, OD700, 1 h, primary screen (AID 1154). The settings on record: P. falciparum Indochina infected RBC osmotic lysis, higher = more signal, called active from +8 up or from −8 down.
Assay [4] in a line: plasmodial surface anion channel blockers, osmotic lysis – cell-based, P. falciparum Indochina, OD700, 2 h, primary screen (AID 1155).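 Note: lysis reports solute entry through the parasite surface anion channel PSAC.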 The settings on record: P. falciparum Indochina infected erythrocytes, higher = more signal, called active from +8 up or from −8 down.
Assay [5] can be described thus: changes in parasitized red cell lysis, either direction – P. falciparum Indochina, OD700, 3 h, PSAC antagonist project, primary screen (AID 1156). The settings on record: P. falciparum-infected erythrocytes, osmotic lysis, higher = more signal, called active from +8 up or from −8 down.
Assay [6] can be described thus: plasmodial surface anion channel blockers, osmotic lysis – cell-based, P. falciparum Indochina, OD700, 18 h, primary screen (AID 1157). To be noted: P. falciparum Indochina infected erythrocytes, osmotic lysis OD700, 18 h; higher = more signal, called active from +8 up or from −8 down.
A short description of assay [7]: S6 kinase pathway phospho-S6 level changes – cell-based, A549, cytoblot, luminescence, serum-stimulated, primary screen (AID 1158).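 Note: serum-stimulated A549 lung adenocarcinoma cells; signal is phosphorylated S6 detected by cytoblot immunostaining with HRP secondary.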 The settings on record: 5 h, higher = more signal.
In assay [8] the target is NADPH oxidase 2 (Homo sapiens) (UniProt P04839). The assay can be described thus: compounds shifting NOX2 Amplex Red fluorescence – cell-based, HEK293-NOX2, PMA-stimulated, NOX inhibitor project, primary screen (AID 1159). Note: test concentration not given here. The settings on record: 45 min, higher = more signal, called active from +8 up or from −8 down.
For assay [9], the target named is NADPH oxidase 4 (Homo sapiens) (UniProt Q9NPH5). Nature of the assay: compounds shifting NOX4 Amplex Red fluorescence – cell-based, HEK293-NOX4, tetracycline-induced, NOX inhibitor project, primary screen (AID 1160). The settings on record: HEK293-NOX4, Amplex Red H2O2 fluorescence, 45 min; higher = more signal, called active from +8 up or from −8 down.
The target in assay [10] is NADPH oxidase 5 (Homo sapiens) (UniProt Q96PH1). Nature of the assay: compounds shifting NOX5 Amplex Red fluorescence – cell-based, HEK293-NOX5, NOX inhibitor project, primary screen (AID 1161). The settings on record: HEK293-NOX5, ionomycin, 45 min, higher = more signal.
Chain of NADPH oxidase 5 (Homo sapiens) (Q96PH1 whole entry, looked up): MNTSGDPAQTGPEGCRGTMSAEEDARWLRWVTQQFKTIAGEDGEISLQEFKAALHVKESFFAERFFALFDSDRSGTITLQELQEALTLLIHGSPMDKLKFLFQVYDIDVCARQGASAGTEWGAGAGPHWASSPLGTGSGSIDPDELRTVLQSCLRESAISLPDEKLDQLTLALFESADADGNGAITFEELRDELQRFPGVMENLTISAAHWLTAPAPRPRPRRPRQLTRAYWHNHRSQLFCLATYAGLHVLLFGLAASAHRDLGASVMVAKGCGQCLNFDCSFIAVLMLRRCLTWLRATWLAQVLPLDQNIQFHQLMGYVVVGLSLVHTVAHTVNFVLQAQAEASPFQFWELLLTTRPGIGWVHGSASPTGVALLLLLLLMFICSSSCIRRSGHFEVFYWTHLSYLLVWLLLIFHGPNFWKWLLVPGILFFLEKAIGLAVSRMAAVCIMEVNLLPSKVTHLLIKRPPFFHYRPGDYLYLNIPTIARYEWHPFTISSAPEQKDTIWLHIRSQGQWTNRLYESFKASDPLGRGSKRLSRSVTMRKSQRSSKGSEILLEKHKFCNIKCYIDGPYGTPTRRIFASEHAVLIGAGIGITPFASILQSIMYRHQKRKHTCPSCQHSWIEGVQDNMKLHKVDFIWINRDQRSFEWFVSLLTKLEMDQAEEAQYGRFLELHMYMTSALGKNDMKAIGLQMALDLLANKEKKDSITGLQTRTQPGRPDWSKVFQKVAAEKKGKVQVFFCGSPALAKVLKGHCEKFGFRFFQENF

Chain of NADPH oxidase 4 (Homo sapiens) (Q9NPH5 whole entry, looked up): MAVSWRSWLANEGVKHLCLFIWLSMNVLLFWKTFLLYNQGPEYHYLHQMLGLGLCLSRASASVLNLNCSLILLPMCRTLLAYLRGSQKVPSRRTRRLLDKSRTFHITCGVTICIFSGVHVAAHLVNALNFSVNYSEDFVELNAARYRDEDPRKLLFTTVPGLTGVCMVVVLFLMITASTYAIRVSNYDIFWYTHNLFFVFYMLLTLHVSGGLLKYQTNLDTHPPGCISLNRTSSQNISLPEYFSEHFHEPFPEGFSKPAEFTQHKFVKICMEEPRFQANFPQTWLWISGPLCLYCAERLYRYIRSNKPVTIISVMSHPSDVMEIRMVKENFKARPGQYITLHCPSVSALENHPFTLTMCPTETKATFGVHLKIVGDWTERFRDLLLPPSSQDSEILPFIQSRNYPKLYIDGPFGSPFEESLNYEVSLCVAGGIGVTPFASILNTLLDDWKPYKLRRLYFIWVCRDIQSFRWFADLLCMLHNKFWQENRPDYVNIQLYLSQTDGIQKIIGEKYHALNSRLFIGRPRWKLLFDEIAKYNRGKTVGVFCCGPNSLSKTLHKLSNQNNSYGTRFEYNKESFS
Chain of NADPH oxidase 2 (Homo sapiens) (P04839 whole entry, looked up): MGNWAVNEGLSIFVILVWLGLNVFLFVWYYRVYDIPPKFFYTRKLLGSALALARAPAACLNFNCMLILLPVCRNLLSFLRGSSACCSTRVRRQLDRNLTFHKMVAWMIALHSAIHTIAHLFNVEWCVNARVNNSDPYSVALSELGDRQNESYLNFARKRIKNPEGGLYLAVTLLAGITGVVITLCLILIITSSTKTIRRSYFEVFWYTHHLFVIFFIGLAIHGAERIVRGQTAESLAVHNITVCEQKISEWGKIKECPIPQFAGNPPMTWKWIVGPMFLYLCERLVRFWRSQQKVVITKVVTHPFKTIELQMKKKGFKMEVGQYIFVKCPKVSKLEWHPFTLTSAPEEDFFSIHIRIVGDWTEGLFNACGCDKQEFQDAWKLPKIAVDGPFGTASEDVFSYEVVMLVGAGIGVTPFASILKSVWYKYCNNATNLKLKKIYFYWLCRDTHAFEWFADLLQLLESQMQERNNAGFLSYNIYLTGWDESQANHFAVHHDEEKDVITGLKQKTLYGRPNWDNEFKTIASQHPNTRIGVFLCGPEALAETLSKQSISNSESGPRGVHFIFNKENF

As to `COC(=O)[C@@]1(Cc2ccc(F)cc2)[C@H]2c3cc(C(=O)N4CCCC4)n(Cc4cccc5ccccc45)c3C[C@H]2CN1C(=O)c1ccccc1`, the z-score in assay [1] was -2.25 (inactive); in [3], 3.9 (inactive); in [4], 1.03 (inactive); in assay [5], 1.22 (inactive); in assay [6] it was 0.863 (inactive); in [7], -0.875. The z-score in assay [8] was 0.836 (inactive); in [9] it was -0.021 (inactive); in assay [10], -0.666. The same compound registered a composite z-score in assay [2] of 0.342.
As for `C=CCC(OC(C)=O)[C@@H]1[C@@H](N(Cc2cc3ccccc3o2)C(=O)c2ccc(C)cc2)c2cc(OCCCO)ccc2N1C(=O)c1ccc2ccccc2c1` (stereo not given in full), the z-score was 2.19 (inactive) in assay [1]; 1.32 (inactive) in assay [3]; 0.393 (inactive) in assay [4]; -0.44 (inactive) in assay [5]; 0.0878 (inactive) in assay [6]; 0.147 in assay [7]. Further, the z-score in assay [8] was 0.355 (inactive); in [9], 0.89 (inactive); in assay [10], 2.7. Further, in assay [2], the composite z-score was 0.168.
As for `C=CCC(OC(C)=O)[C@@H]1[C@@H](N(Cc2cccc3ccccc23)C(=O)c2cccc3ccccc23)c2cc(OCCCO)ccc2N1C(=O)c1ccc2ccccc2n1` (stereo not given in full), the z-score in [1] is -0.773 (inactive); in assay [3], 1.1 (inactive); in [4], 0.613 (inactive); in [5], -0.249 (inactive); in [6] it was 0.532 (inactive); in assay [7], 0.443. The values for the z-score in assay [8], in assay [9] and in [10] were -0.62 (inactive), -0.419 (inactive) and -2.42, respectively. In [2], this compound gave a composite z-score of 0.0622.
In the case of `Cc1cc(C)c(C(O)C2C=CC3C(=O)N(C)C(=O)C3N2Nc2ccccc2)c(C)c1` (stereo not given), the z-score was -1.52 (inactive) in assay [1]; 0.277 (inactive) in assay [3]; 0.519 (inactive) in [4]; -0.168 (inactive) in assay [5]; 1.03 (inactive) in [6]; -0.858 in [7]. Besides, the z-score in [8] was -0.802 (inactive); in assay [9] it was -3.6 (inactive); in [10], -1.96. The composite z-score in assay [2] was 1.5.
Take `CCOC(=O)[C@H]1C[C@H]2O[C@@]23C[C@H]1C(=O)N1CCCC1[C@@H]3O[Si](C)(C)C(C)(C)C` (stereo not given in full): the z-score was -0.954 (inactive) in assay [1]; 1.35 (inactive) in [3]; 0.23 (inactive) in assay [4]; 0.183 (inactive) in assay [5]; 0.158 (inactive) in assay [6]; -0.67 in assay [7]. For the same compound, the z-score was 1.05 (inactive) in [8], 0.302 (inactive) in assay [9] and -1.7 in [10]. For the same compound, the composite z-score in [2] is -0.0573.
As for `COc1cccc(C(=O)O[C@H]2CC[C@]3(C)C4=C(CCC3C2(C)C)[C@]2(C)CC[C@H]([C@H](C)CCCC(C)C)[C@@]2(C)CC4)c1` (stereo not given in full), the z-score in [1] was 3.47 (inactive); in assay [3], -0.264 (inactive); in assay [4] it was -0.611 (inactive); in [5], -0.306 (inactive); in [6], -1.63 (inactive); in assay [7], 0.801. Moreover, the z-score in assay [8] was -0.606 (inactive); in assay [9], 0.0302 (inactive); in assay [10], 0.689. The compound further displayed a composite z-score in [2] of 0.0752.
Turning to `COC(=O)[C@@]1(Cc2ccc(OC)cc2)[C@H]2c3cc(C(=O)N4CCCC4)n(Cc4cc(F)cc5c4OCOC5)c3C[C@H]2CN1C(=O)c1ccccc1`, the z-score is -2.14 (inactive) in [1]; 1.15 (inactive) in assay [3]; 0.142 (inactive) in assay [4]; 0.951 (inactive) in assay [5]; 0.522 (inactive) in [6]; -0.0863 in assay [7]. Further, the z-score in [8] is -0.327 (inactive); in assay [9] it was -1.94 (inactive); in assay [10] it was -1.06. For the same compound, in [2], the composite z-score is -0.12.
In the case of `C=CCOC(=O)[C@H]1[C@@H]2C(=O)O[C@@H](c3ccccc3)[C@@H](c3ccccc3)N2[C@@H](c2ccc(OCCOC(=O)[C@@H]3C[C@@H]4C(=O)NCC(=O)N4[C@@H]3c3ccc(O)cc3)cc2)[C@]12C(=O)Nc1ccccc12`, the z-score in assay [1] was 2.47 (inactive); in assay [3], 1.77 (inactive); in [4], -0.0123 (inactive); in [5] it was 0.708 (inactive); in assay [6], -0.513 (inactive); in [7], 1.14. Moreover, the z-score in [8] was 2.07 (inactive); in assay [9], 1.31 (inactive); in assay [10], 1.1. In assay [2], this compound displayed a composite z-score of 0.3.
With `COc1ccc(C#Cc2ccc3c(c2)[C@]2(C(=O)N3)[C@H](C(=O)NC[C@H](O)c3ccccc3)[C@H]3C(=O)O[C@H](c4ccccc4)[C@H](c4ccccc4)N3[C@@H]2c2ccccc2OCCO)cc1`, the z-score in assay [1] was -0.13 (inactive); in [3], 1.78 (inactive); in [4] it was 1.95 (inactive); in assay [5], -0.054 (inactive); in assay [6] it was 1.41 (inactive); in assay [7], -0.0009. Moreover, the figures for the z-score in [8], in [9] and in assay [10] were 1.53 (inactive), 0.36 (inactive) and 0.24, respectively. This compound had a composite z-score in assay [2] of 0.29.
Consider `C=CC[C@@H](OC(=O)Nc1ccc(OC)cc1)c1ccc(O)c2ccccc12`, for which the z-score is 0.122 (inactive) in assay [1]; 3.63 (inactive) in assay [3]; 0.661 (inactive) in assay [4]; -0.335 (inactive) in [5]; 0.279 (inactive) in [6]; 0.229 in assay [7]. Moreover, the figures for the z-score in assay [8], in assay [9] and in assay [10] were -6.06 (inactive), -1.69 (inactive) and -0.308, respectively. This compound also registered a composite z-score in assay [2] of -0.0615.
As to `CCOc1cc(C(O)C2C=CC3C(=O)N(c4ccccc4)C(=O)C3N2Nc2ccc([N+](=O)[O-])cc2)ccc1O` (stereo not given), the z-score in [1] is -1.48 (inactive); in assay [3] it was 14.3 (active); in [4] it was 1.52 (inactive); in [5], 0.839 (inactive); in [6], 0.557 (inactive); in assay [7] it was -0.77. For the same compound, the z-score in assay [8] was -3.36 (inactive); in [9], -4.89 (inactive); in assay [10], -4.11. This compound also returned a composite z-score in assay [2] of -0.0011.
Turning to `CC(C)NC(=O)[C@@]1(Cc2ccccc2I)c2ccccc2C(=O)N(Cc2ccccc2)[C@H]1c1ccc(CO)cc1`, the z-score in [1] is -0.668 (inactive); in assay [3] it was 4 (inactive); in assay [4], 0.644 (inactive); in assay [5] it was 1.19 (inactive); in assay [6], 0.374 (inactive); in assay [7], -0.0212. Further, the z-score in assay [8] was 1.32 (inactive); in assay [9], 1.07 (inactive); in assay [10] it was 0.909. In assay [2], this compound gave a composite z-score of 0.018.
